# In the library only some 6.6% were active in any assay of this set; here they are far more common.
# SW480 rerep = induces DNA re-replication in SW480 colon adenocarcinoma cells; SW480 DNA re-replication, Hoechst DNA content imaging, 48 h; Potency, µM (doses to about 46.1 µM), usual class: activators; 340,000 compounds, 1.8% hits; AID 624297; note: nearly all actives have a fitted effect of over 55% in size
#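 SW480 cells exposed to compounds for 48 hr at 37 C, 5% CO2, then Hoechst-stained 40 min. Nuclear DNA content imaged by fluorescence scanning (405 nm excitation, 500-530 nm emission); re-replication scored as increased high-intensity nuclei.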
# KB-3-1 cytotox = kills parental KB-3-1 adenocarcinoma cells; KB-3-1 viability, CellTiter-Glo ATP luminescence, 72 h; AID 1347075; 400,000 compounds, 1.4% hits; Potency, µM (highest dose often 46.1 µM), actives largely listed as cytotoxic; note: nearly all actives have a fitted effect of over 60% in size
#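 Screening of KB-3-1 cells (DMEM, 10% FBS, phenol-red free) ran from lowest to highest compound concentration; after 72 h at 37 °C viability was read luminescently and curves fitted.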
# MCF10A rereplic = inducers of DNA re-replication in MCF 10A breast cells; MCF 10A DNA re-replication, Hoechst nuclear intensity, 48 h; Potency, µM (top dose mostly 46.1 µM), usual class: activators; 350,000 compounds, 2.9% hits; AID 624296; note: nearly all actives have a fitted effect of over 50% in size
# PTAP TSG101 blk = blocks PTAP/TSG101 interaction to inhibit HIV-1 budding | Q99816 | AID 493005 | Fluorescence polarization, FITC-PTAP peptide / Tsg101 binding | Potency, µM (series often up to 115 µM), hits mostly inhibitors | 340,000 tested, under 10 active; active = well fitted inhibition curve with a large enough effect in the main read-out, with a control signal flat, not every such curve was filed as active; inconclusive = small, poorly fitted or top-dose-only effect, or effect the other way, or a change in a side signal; inactive = no such curve, though single readings can be large or run the other way
# Target sequence (Q99816 whole entry, looked up): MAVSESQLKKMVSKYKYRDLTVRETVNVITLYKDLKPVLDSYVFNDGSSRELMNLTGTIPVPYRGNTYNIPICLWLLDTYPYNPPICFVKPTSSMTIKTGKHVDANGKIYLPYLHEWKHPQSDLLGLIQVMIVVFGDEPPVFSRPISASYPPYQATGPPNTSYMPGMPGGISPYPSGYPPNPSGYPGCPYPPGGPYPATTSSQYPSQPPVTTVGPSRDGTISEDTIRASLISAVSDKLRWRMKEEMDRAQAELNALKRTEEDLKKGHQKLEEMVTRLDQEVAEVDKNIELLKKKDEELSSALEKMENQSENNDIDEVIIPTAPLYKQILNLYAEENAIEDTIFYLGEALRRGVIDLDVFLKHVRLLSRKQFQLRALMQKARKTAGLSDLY
#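 FP read-out: FITC-PTAP peptide, 50 nM final, binding Tsg101 binding domain, 10 uM final; 20 min, r.t.; 10 mM HEPES pH 7.5, 0.15 M NaCl, 0.01% Tween 20, 3 mM EDTA, 0.1 mM TCEP.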
# RGS4 inh = human RGS4 inhibition. AID 504845. 390,000 compounds, 0.039% hits. P49798. Transcreener GDP fluorescence polarization, RGS4-accelerated GTP hydrolysis. Potency, µM (highest dose often 114 µM), actives largely listed as inhibitors; note: nearly all actives have a fitted effect of over 75% in size
#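 MLSMR compounds (23 nl, pin-transferred) preincubated 10 min at room temperature with a 500nM (2x) first reagent, then RGS4 at 900nM (2x) plus Transcreener GDP mix added; fluorescence polarization (620/688 nm) read before and after 90 min at 30 °C.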
# KB-V1 MDR tox = KB-V1 MDR subline cytotoxicity; KB-V1 MDR cells viability, CellTiter-Glo, 72 h; Potency, µM (series often up to 46.1 µM), most hits filed as cytotoxic; 400,000 compounds, 3.4% hits; AID 1347076; note: nearly all actives have a fitted effect of over 60% in size
#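 KB-V1 MDR subline cells in DMEM (phenol-red free, 10% FBS) exposed to compounds in qHTS concentration series for 72 h at 37 degrees C. Viability read by CellTiter-Glo luminescence; concentration-effect curves fitted after normalization and correction.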
# A number is an active result; 0 = inactive; ? = inconclusive; - = no result shown; [ ] = another dose, or the depositor's remark. Unless noted, calls come from the whole dose curve; as a rule, active = well fitted curve in the direction sought with a large enough effect; inconclusive = small, poorly fitted or top-dose-only effect, or another doubt; inactive = no such curve, though single readings can be large; an effect the other way counts as inactive or inconclusive.
SMILES,SW480 rerep,KB-3-1 cytotox,MCF10A rereplic,PTAP TSG101 blk,RGS4 inh,KB-V1 MDR tox
O=C(Nc1c(Cl)cccc1Cl)c1cc(-c2cccc(O)c2)on1,-,0,-,-,0,0
CCOC(=O)c1c(C)oc2nc(C)nc(N(C)Cc3ccccc3)c12,-,0,-,-,0,0
COc1ccc(C2=NOC(C(=O)NCc3ccco3)C2)cc1 (configuration not stated),18µM,13µM,6.5µM,0,0,7.3µM
COc1ccc(S(=O)(=O)N(CCc2ccccc2)CC(=O)NCc2ccc(C)cc2)cc1,-,?,-,-,0,0
CCOc1ccc(C2C3=C(CC(C)(C)CC3=O)N(CC(=O)O)C3=C2C(=O)CC(C)(C)C3)cc1OCC,0,0,0.82µM,0,0,0
CCC(=O)Nc1ccccc1-c1nc2ccccc2n(CC(=O)c2ccc(C)cc2)c1=O,-,0,-,-,0,0
O=C(CBr)c1ccc(Oc2ccc(C(=O)C[n+]3cccc(Br)c3)cc2)cc1,-,0,-,-,-,0
O=C(Cn1cnc2c(NCc3ccccc3)ncnc21)NCc1ccc2c(c1)OCO2,?,0,?,0,0,0
CCCCSCCCNC(=O)CN1C(=O)COc2ccc(S(=O)(=O)N3CCCC3)cc21,-,0,-,-,0,0
COc1ccc(S(=O)(=O)N2CN(Cc3ccco3)c3nc4ccccc4nc32)cc1,?,0,0,0,0,5.8µM
CCN(CC)C(=O)CSc1nnc([C@H](Cc2c[nH]c3ccccc23)NC(=O)OC(C)(C)C)o1,0,0,0,0,0,15µM
CCc1nc(SCC(=O)Nc2nc3c(s2)CCCC3)c2ccccc2n1,?,?,0[0.0737 µM],0,0,0
CN(C)c1cc[n+](CC(=O)Nc2ccc(Cl)cc2)cc1,0,3.7µM,0,0,0,0
O=C(O)c1ccccc1-c1ccccc1C(=O)Nc1ccccc1,0,0,0,0,0,0
CC(C)(C)c1ccc(-c2nc(C=O)c3ccccn23)cc1,0,0,0,0,0,16µM
CC(=O)c1sc(Nc2nc3cc4c(cc3s2)OCO4)nc1C,21µM,0,18µM,0,0,?
CCSC1=NS(=O)(=O)c2ccccc21,-,0,-,-,-,?
COc1ccc2nc(SCC(C)=O)c(C#N)cc2c1,0,0,0,0,0,0
Cc1ccc(C2CC(=O)c3cnc(N4CCN(c5ccccc5)CC4)nc3C2)cc1 (configuration not stated),0,?,0,0,0,5.17µM
O=c1[nH]c(CN2CCN(c3ccccc3O)CC2)nc2scc(-c3ccccc3Cl)c12,0,?,0,0,0,0
CC(=O)c1ccc(C(=O)N(CCCN(C)C)c2nc3c(C)c(C)ccc3s2)cc1,-,0,-,-,0,0
Cn1c2ccccc2c2cc(/C=N/NC(=O)c3cc(O)cc(O)c3)ccc21,0,0,?,0,0,?
CSc1nc2nc3c(cn2n1)C(=O)CC(c1ccccc1)C3 (configuration not stated),0,0,0,-,0,13µM
Cc1ccc(N=C2NC(=O)CC(C(=O)Nc3cc(C(F)(F)F)ccc3Cl)S2)cc1 (configuration not stated),-,0,-,-,0,0
Cc1sc2ncnc(N3CCC(C(=O)NNC(=O)COc4ccccc4Cl)CC3)c2c1C,0,0,4.1µM,0,0,?
CCOC(=O)c1c(S(=O)(=O)N2CCC(C(=O)NCc3ccccc3Cl)CC2)c(C)n(C)c1C,-,0,-,-,0,0
CC(C)(C)c1ccc(S(=O)(=O)NCC(=O)N2CCCC2)cc1,5.8µM,0,0,0,0,0
CCC(C(=O)Nc1cc(C(F)(F)F)ccc1Cl)n1nc(C)c2sc3ccccc3c2c1=O (configuration not stated),-,0,-,-,0,0
COC(=O)c1cc(Cl)c(NC(=O)c2ccc(C(C)(C)C)cc2)cc1OC,0,0,9.2µM,0,0,0
